Bioassay records (PubChem)
In the library only some 2.5% were active in any assay of this set; here they are far more common.
YB-1 expr inh: YB-1 expression inhibition; U2OS, qRT-PCR YB-1 vs CDIP delta delta Cp, 16 h; active compounds read high; zero = DMSO, each unit about twofold; delta delta Cp (YB-1 minus CDIP) (test concentration not listed); 30,000 compounds, 0.37% hits; AID 434959;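 active = delta delta Cp rounded down to an integer at or above 3, about 3 SD of DMSO wells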;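 note: higher means less YB-1 transcript or more CDIP transcript relative to DMSO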
BJeLR viab HTS: BJeLR cell viability reduction; AID 2275; viability loss activity score, % (concentration not given with the values); BJeLR fibroblasts viability, CellTiterGlo ATP luminescence, 48 h; HRASV12, hTERT and SV40 LT/ST transformed; 30,000 compounds, 0.64% hits; in the data active = viability loss activity score above about 50%;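 note: higher score means fewer live cells and less ATP luminescence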
ROS inducer: cancer cell ROS induction; 46,000 compounds, 2% hits; ROS induction (% of piperlongumine), % at 10 µM; U2OS ROS induction, H2DCF-DA fluorescence; AID 624156; in the data active = ROS induction above about 79%, passing the limit was not always enough
MITF inh: blocks MITF activity; TRPM1 promoter luciferase, luminescence, 24 h; inhibition, % (concentration not given with the values); 37,000 compounds, 0.28% hits; in the data active = inhibition above about 85%;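 note: human melanocyte line stably carrying TRPM1 promoter luciferase reporter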
Each line names hits and unclear results; the compound was inactive in the other large screens.

COC(=O)C(CC#Cc1ccc2c(c1)[C@]1(C(=O)N2)[C@H](C(N)=O)[C@H]2C(=O)O[C@H](c3ccccc3)[C@H](c3ccccc3)N2[C@@H]1c1ccc(OCCO)cc1)C(=O)OC	none (no result: BJeLR viab HTS, MITF inh)
CC(C)=CCOc1cc(C)cc2oc(=O)cc(-c3ccccc3)c12	ROS inducer 84 (no result: YB-1 expr inh, MITF inh)
C[C@H](CO)N1C[C@H](C)[C@H](CN(C)CC2CCCCC2)Oc2ccc(NC(=O)CCCN(C)C)cc2C1=O	YB-1 expr inh 17.6
COC(=O)C(CC#Cc1ccc2c(c1)[C@]1(C(=O)N2)[C@H](C(N)=O)[C@H]2C(=O)O[C@H](c3ccccc3)[C@H](c3ccccc3)N2[C@@H]1c1ccccc1OCCO)C(=O)OC	ROS inducer 142 (no result: BJeLR viab HTS, MITF inh)
C[C@H](CO)N1C[C@H](C)[C@@H](CN(C)Cc2ccc(-c3ccccc3)cc2)Oc2c(NC(=O)c3ccncc3)cccc2C1=O	ROS inducer 149
O=C(CSc1nnc(-c2ccncc2)n1-c1ccccc1)Nc1ccc(C(F)(F)F)cc1	none (no result: YB-1 expr inh, BJeLR viab HTS)
C=C1[C@@H](C2=CC(=O)OC2)CC[C@@]2(O)[C@@H]1CC1[C@H]2CC[C@@H]2C[C@@H](O[C@H]3O[C@@H](C)[C@@H](O[C@@H]4O[C@H](CO[C@@H]5O[C@H](CO)[C@@H](O)[C@H](O)[C@H]5O)[C@@H](O)[C@H](O)[C@H]4O)[C@H](OC)[C@H]3O)CC[C@]12C (stereo not given in full)	none (no result: BJeLR viab HTS, MITF inh)
O=C1O[C@H](c2ccccc2)[C@H](c2ccccc2)N2[C@H]1[C@@H](C(=O)N1CCCCCCC1)[C@]1(C(=O)Nc3ccc(C#CC4=CCCCC4)cc31)[C@H]2c1ccc(OCCO)cc1	ROS inducer 100.4 (no result: BJeLR viab HTS, MITF inh)
COc1ccc(NC(=O)C2CC(c3cccc(OC)c3)=NO2)cc1 (stereo not given)	none (no result: YB-1 expr inh, ROS inducer, MITF inh)
CC(NC(=O)c1cnn2c(C(F)(F)F)cc(-c3cccs3)nc12)c1ccccc1 (stereo not given)	ROS inducer 85 (no result: YB-1 expr inh, MITF inh)
C(=N\n1nnnc1Nc1ccccc1)/c1ccc(OCc2ccccc2)cc1	none (no result: YB-1 expr inh, ROS inducer, MITF inh)
COC(=O)C(CC#Cc1ccc2c(c1)[C@]1(C(=O)N2)[C@H](C(=O)NC[C@H](O)c2ccccc2)[C@H]2C(=O)O[C@H](c3ccccc3)[C@H](c3ccccc3)N2[C@@H]1c1ccccc1OCCO)C(=O)OC	ROS inducer 113 (no result: BJeLR viab HTS, MITF inh)
C[C@@H]1CN([C@@H](C)CO)C(=O)c2cccc(NC(=O)c3nc4ccccc4s3)c2O[C@H]1CN(C)S(=O)(=O)c1ccc(Cl)cc1	ROS inducer 80
CC1=C(Cc2cc3ccc(=O)oc3cc2O)CC(C)(C)CC1	none (no result: YB-1 expr inh, ROS inducer, MITF inh)
CC(C)NC(=O)N(C)C[C@@H]1Oc2c(NC(=O)c3ccncc3)cccc2C(=O)N([C@@H](C)CO)C[C@H]1C	ROS inducer 101
CC12CC(c3ccccc3O1)N(C(=O)c1cccc(F)c1)C(=S)N2c1ccccc1 (stereo not given)	none (no result: YB-1 expr inh, ROS inducer, MITF inh)
C[C@H](CO)N1C[C@H](C)[C@H](CN(C)S(=O)(=O)c2ccc(Cl)cc2)Oc2c(NC(=O)NC3CCCCC3)cccc2C1=O	ROS inducer 97
CC(C)NC(=O)N(C)C[C@H]1Oc2c(NS(=O)(=O)c3cn(C)cn3)cccc2C(=O)N([C@H](C)CO)C[C@H]1C	YB-1 expr inh 12
CC1CCCC(NC(=O)CN2C(=O)/C(=C\c3ccccc3Cl)Oc3ccccc32)C1C (stereo not given)	none (no result: YB-1 expr inh, ROS inducer, MITF inh)
C[C@H](CO)N1C[C@H](C)[C@@H](CN(C)Cc2ccc(Oc3ccccc3)cc2)Oc2c(NS(C)(=O)=O)cccc2C1=O	ROS inducer 91.9
COc1cccc(OCCSc2nc3ccccc3s2)c1	none (no result: YB-1 expr inh, MITF inh)
C[C@H]1CN([C@@H](C)CO)C(=O)c2cccc(NS(=O)(=O)c3ccc(F)cc3)c2O[C@@H]1CN(C)Cc1ccc(-c2ccccc2)cc1	ROS inducer 105.2
C[C@H](CO)N1C[C@H](C)[C@H](CN(C)Cc2ccc(-c3ccccc3)cc2)Oc2c(NC(=O)c3ccncc3)cccc2C1=O	none (no result: BJeLR viab HTS)
CC(C)NC(=O)CCCn1c(=S)[nH]c2ccc(Br)cc2c1=O	none (no result: YB-1 expr inh, MITF inh)
CC(C)CC1C(=O)N2CCC[C@H]2C2(O)O[C@](NC(=O)C3C=C4c5cccc6[nH]c(Br)c(c56)C[C@H]4N(C)C3)(C(C)C)C(=O)N12 (stereo not given in full)	none
OCCCn1c(-c2ccccc2)cn2c3ccccc3nc12	MITF inh 98 (no result: YB-1 expr inh, BJeLR viab HTS, ROS inducer)
CC(C)=CCOc1c2ccoc2cc2oc(=O)ccc12	none
O=C(NCCC(c1ccccc1)c1ccccc1)c1cc2ccccc2c(=O)o1	ROS inducer 154
Cc1ccc(-c2cc(C(F)F)n3ncc(C(=O)NCc4ccco4)c3n2)cc1	ROS inducer 110.8 (no result: YB-1 expr inh, BJeLR viab HTS)
C[C@@H]1CN([C@H](C)CO)C(=O)Cc2cc(NC(=O)Cc3ccccc3)ccc2O[C@H]1CN(C)CC1CCCCC1	ROS inducer 79.5 (no result: BJeLR viab HTS)
COC(=O)C1=CN(C(CC(C)C)C(=O)OC)C=C(C(=O)OC)C1c1ccc(Br)cc1 (stereo not given)	ROS inducer 95
COC(=O)C(CC#Cc1ccc2c(c1)[C@]1(C(=O)N2)[C@H](c2ccc(OCCO)cc2)N2[C@H](c3ccccc3)[C@H](c3ccccc3)OC(=O)[C@H]2[C@@H]1C(=O)N1CCCCCCC1)C(=O)OC	ROS inducer 127.8 (no result: BJeLR viab HTS, MITF inh)
C[C@@H]1O[C@@H](O[C@H]2[C@@H]3C=CO[C@@H](O[C@@H]4O[C@H](CO)[C@@H](O)[C@H](O)[C@H]4O)[C@@H]3[C@@]3(CO)O[C@@H]23)[C@H](O)[C@H](OC(=O)/C=C/c2ccc(O)cc2)[C@H]1O	ROS inducer 87.5 (no result: BJeLR viab HTS, MITF inh)
C[C@@H]1CN([C@H](C)CO)C(=O)c2cccc(NS(C)(=O)=O)c2O[C@H]1CN(C)Cc1ccc(-c2ccccc2)cc1	none
COc1ccc(S(=O)(=O)NCC23CC4CC(CC(C4)C2)C3)cc1	none (no result: YB-1 expr inh, MITF inh)
CCC(C(=O)Nc1cccc(C)c1C)n1nc(C)c2sc3ccccc3c2c1=O (stereo not given)	none (no result: YB-1 expr inh, MITF inh)
Cc1ccc(-c2cc(C(F)(F)F)n3nc(C(=O)NCc4ccco4)cc3n2)cc1	none (no result: YB-1 expr inh, BJeLR viab HTS)
Cn1c(=O)oc2cc(S(=O)(=O)N3CCC(C(=O)NCCc4ccc(Cl)cc4)CC3)ccc21	none (no result: YB-1 expr inh, ROS inducer, MITF inh)
CCCCN(C)Cc1c(O)ccc2c(=O)c(-c3ccccc3OC)c(C(F)(F)F)oc12	none (no result: YB-1 expr inh, MITF inh)
COc1ccc(/C=C/C(=O)O[C@H]2[C@H](O[C@H]3[C@@H]4C=CO[C@@H](O[C@@H]5O[C@H](CO)[C@@H](O)[C@H](O)[C@H]5O)[C@@H]4[C@@]4(CO)O[C@@H]34)O[C@@H](C)[C@H](O)[C@H]2OC(C)=O)cc1	YB-1 expr inh 10.3
O=C(NCC1CCCO1)c1cc(-c2ccc(Cl)s2)nc2ccccc12 (stereo not given)	none (no result: YB-1 expr inh, ROS inducer, MITF inh)
